Compounds with a hit are over-represented: about 0.57% of the library has one in this group of screens.
TcdB inh: blocks C. difficile toxin B glycohydrolase activity; P18177; TcdB glycohydrolase enzymatic assay, plate reader; inhibition, % at 9.99 µM; actives 0.24% (n = 350,000); in the data active = inhibition above about 10%
PrP UTR inh: suppresses PrP 5' UTR mRNA reporter expression; AID 488862; cell-based PrP 5' UTR mRNA reporter, plate reader; inhibition, % (no concentration beside the values); actives 0.35% (n = 340,000); in the data active = inhibition above about 52%; also: 0 = median of the neutral control wells
Y pestis TopoI: Y. pestis Topo-I inhibition via cleavage products; Y. pestis Topo-I cleavage product accumulation, plate reader; activity, % at 10 µM; actives 0.064% (n = 360,000); AID 504884; in the data active = activity above about 50%, passing the limit was not always enough; inconclusive = no clear call, values can overlap the other calls
Mtb BioA inh: BioA (M. tuberculosis) enzyme inhibition; purified M. tuberculosis BioA enzyme, plate reader; actives 0.096% (n = 360,000); AID 602481; inhibition, % at 9.99 µM; in the data active = inhibition above about 40%; inconclusive = no clear call, values can overlap the other calls
PrP UTR cherry: prion 5' UTR mRNA inhibition, cherry-pick retest. cell-based prion protein 5' UTR reporter, plate reader. actives 48% (n = 1,100). inhibition, % at 2.5 µM. shares compounds with PrP UTR inh; in the data active = inhibition above about 54%; inconclusive = no clear call, values can overlap the other calls
Active calls of the source: *; ? = inconclusive; nt = no result given.

SMILES	TcdB inh	PrP UTR inh	Y pestis TopoI	Mtb BioA inh	PrP UTR cherry
COc1ccc(S(=O)(=O)Nc2ccc3c(c2)C(=O)N([C@@H](C)CO)C[C@H](C)[C@H](CN(C)S(=O)(=O)c2cccs2)OCCCC[C@H](C)O3)cc1	0	nt	nt	4	nt
COC(=O)c1ccc(CSc2ncnc3c2sc2nc(N4CCOCC4)c4c(c23)CCCC4)o1	nt	-24	7	-1	nt
COCC(=O)Nc1ccc2c(c1)C(=O)N(C)C[C@@H](OC)[C@@H](C)CN(C(=O)c1cnccn1)[C@H](C)CO2	0	nt	nt	-2	nt
C[C@@H]1CN([C@H](C)CO)C(=O)Cc2cc(NC(=O)Cc3ccccc3)ccc2O[C@H]1CN(C)S(=O)(=O)c1ccc(Cl)cc1	-1	nt	nt	2	nt
COc1cccc2c1C(=O)c1c(O)c3c(c(O)c1C2=O)CC(O)(C(=O)CO)CC3OC1CC(N(C)C)C(O)C(C)O1 (stereo unspecified)	-22	86*	-34	nt	95*
COc1cc(C2C(C#N)=C(N)Oc3cc(N)ccc32)cc(OC)c1OC (stereo unspecified)	nt	67*	-6	-2	88*
COc1ccc2c3c(n(C)c2c1)[C@@H](CO)N(Cc1ccc2c(c1)OCO2)CC31CCN(C)CC1	-8	nt	nt	nt	nt
CC1(C)Oc2cc3oc(-c4cc(O)cc(O)c4)cc3cc2CC1O (stereo unspecified)	0	71*	-14	1	?
Cc1ccc(S(=O)(=O)N2CCC(=O)CC2c2ccccc2)cc1 (stereo unspecified)	2	56*	-2	1	-39
COc1ccc2c3c(n(C)c2c1)[C@@H](CO)N(C(=O)CN(C)C)CC31CCN(Cc2nccs2)CC1	-9	nt	nt	nt	nt
O=C(NCC(c1cccnc1)N1CCN(c2ccc(F)cc2)CC1)C1CCCCC1 (stereo unspecified)	nt	69*	-4	0	-13
O=[N+]([O-])c1ccc(N(CCO)CCO)c2c1no[n+]2[O-]	4	nt	1	-50	nt
CCCC(=O)Nc1ccc2c(c1)OC[C@H](C)N(C(=O)CC)C[C@H](C)[C@H](OC)CN(C)C2=O	1	nt	nt	1	nt
CCCC(=O)Nc1ccc2c(c1)C(=O)N(C)[C@@H]1CC[C@@H](CC(=O)NCCc3ccccc3)O[C@H]1CO2	nt	nt	nt	-2	nt
OCC1=C[C@@H](O)C2C=CO[C@@H](O[C@@H]3O[C@H](CO)[C@@H](O)[C@H](O)[C@H]3O)C12 (stereo partly specified)	0	-20	0	-1	nt
Cc1ccc2nc3sc(C(=O)N4CCOCC4)c(N)c3cc2c1	nt	86*	6	1	69*
COc1ccc(NC2Oc3cc4c(cc3C(c3cc(OC)c(OC)c(OC)c3)C2C)OCO4)cc1 (stereo unspecified)	1	61*	-5	nt	36
CC(C)c1ccc(-c2nc3ccccc3s2)cc1	1	85*	2	nt	85*
Cc1cnc(N)c2c(=O)oc3ccccc3c12	0	-24	4	1	nt
CC(=O)O[C@H]1C(=O)[C@@]2(C)C([C@H](OC(=O)c3ccccc3)[C@]3(O)C[C@H](OC(=O)[C@H](O)[C@@H](NC(=O)c4ccccc4)c4ccccc4)C(C)=C1C3(C)C)[C@]1(OC(C)=O)CO[C@@H]1C[C@H]2O (stereo partly specified)	1	56*	33	1	68*
CCCC(=O)Nc1ccc2c(c1)OC[C@H](C)N(Cc1ccccc1)C[C@H](C)[C@@H](OC)CN(C)C2=O	0	nt	nt	nt	nt
C[C@H]1CCCCO[C@H](CN(C)CC2CCCCC2)[C@@H](C)CN([C@@H](C)CO)C(=O)c2cc(NC(=O)c3ccncc3)ccc2O1	0	nt	nt	-1	nt
COc1cc2c3c(c1)C(C)=CC(C)(C)N3C(=O)C2=O	1	79*	-9	nt	-2
CO[C@@H]1CC[C@@H]2CCN(C)C(=O)[C@H](C)N(C)C(=O)c3cc(C#N)ccc3OC[C@H]1O2	nt	nt	nt	1	nt
O=C1c2cccc3cc([N+](=O)[O-])cc(c23)C(=O)N1CCN1CCCC1	1	90*	-15	0	82*
SMILES	TcdB inh	PrP UTR inh	Y pestis TopoI	Mtb BioA inh	PrP UTR cherry
O=C(c1cc2n(n1)C(C(F)(F)F)CC(c1ccco1)N2)N1CCc2ccccc2C1 (stereo unspecified)	nt	64*	4	-2	-17
S=C(Nc1ccccc1)Nc1ccc(OCc2ccc(Cl)cc2Cl)cc1	nt	89*	7	-2	87*
Cc1ccoc1C(=O)Nc1ccc(CC(=O)O)cc1	nt	64*	-7	-10	53*
CC(C)C[C@H](NC(=O)[C@@H]1CCCN1C(=O)[C@@H](N)Cc1ccc(O)cc1)C(=O)NCC(N)=O	1	84*	2	1	-7
CC(=O)O[C@H]1C[C@@H]2OC3C=C(C)CCC3(C)[C@@]1(C)[C@@]21CO1 (stereo partly specified)	1	72*	12	nt	59*
COc1ccc(S(=O)(=O)N(C)C[C@H]2Oc3ccc(NC(=O)CCCCCC(=O)Nc4ccccc4N)cc3CC(=O)N([C@@H](C)CO)C[C@H]2C)cc1	0	nt	nt	-1	nt
CCc1ccccc1NC(=O)CSc1nc2ccccc2nc1N1CCOCC1	2	58*	-4	-2	-8
COCCNC(=O)C[C@H]1C[C@@H]2c3cc(NS(=O)(=O)c4ccccc4)ccc3O[C@@H]2[C@H](CO)O1	0	nt	nt	0	nt
